In the supplement of paper PMC9262897, “Low-cost anti-mycobacterial drug discovery using engineered E. coli” (Nature Communications, 2022):
Structures can show the parent of a compound that is named as a salt. ± gives the standard deviation of the averaged measurements.

Experiments:
Experiment in all cases: growth (OD600 after 10 h); higher = more growth (less inhibition)
[1] = test system: E. coli TESEC Alr+ wild-type control; settings: compound 0.1 mM; raw OD600 reference: median of DMSO wells 0.241, cell-free background 0.041
Protocol: (§1)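 TESEC Mtb Alr E. coli, or the Alr+ wild-type control, in 384-well plates with Prestwick library compounds at 0.1 mM and 1% DMSO, across arabinose induction levels of 1E3 to 1E7 nM. Growth is read as OD600 after 10 h at 37 °C in triplicate biological replicates.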

E. coli TESEC Mtb Alr [2] = settings: compound 0.1 mM
Protocol: as §1

E. coli TESEC Mtb Asd = settings: compound 0.1 mM
Protocol: (§2)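 TESEC E. coli strains in which the native enzyme is deleted and replaced by arabinose-inducible Mtb Asd, DapB, CysH or TrpD, each grown in its selective medium. Strains were screened against the Prestwick library at 0.1 mM and 1% DMSO in 384-well format at low and high arabinose induction. Growth is read as OD600 after 10 h in triplicate.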

E. coli TESEC Mtb DapB = settings: compound 0.1 mM
Protocol: as §2

[3] = test system: E. coli TESEC Alr+ wild-type control; settings: compound 0.1 mM; raw OD600 reference: median of DMSO wells 0.49, cell-free background 0.052
Protocol: (§3)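 TESEC Mtb Alr E. coli (ΔaraC ΔtolC ΔentC Δalr ΔdadX, arabinose-inducible Mtb Alr) or the Alr+ wild-type control strain, grown in defined M9-fructose medium without D-alanine in 96-well plates with Prestwick library compounds at 0.1 mM and 1% DMSO. Low Alr induction is 0.1 µM arabinose and high induction is 10 mM arabinose.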

E. coli TESEC Mtb Alr [4] = settings: compound 0.1 mM; remark: listed apart in the source
Protocol: as §3

[5] = arabinose 1000 nM, raw OD600 reference: median of DMSO wells 0.294, cell-free background 0.041
[6] = arabinose 10000 nM, raw OD600 reference: median of DMSO wells 0.264, cell-free background 0.041
[7] = arabinose 100000 nM, raw OD600 reference: median of DMSO wells 0.201, cell-free background 0.041
[8] = arabinose 1000000 nM, raw OD600 reference: median of DMSO wells 0.193, cell-free background 0.041
[9] = arabinose 10000000 nM, raw OD600 reference: median of DMSO wells 0.146, cell-free background 0.041
[10] = arabinose induction (level): High, raw OD600 reference: median of DMSO wells 0.331, cell-free background 0.041
[11] = arabinose induction (level): Low, raw OD600 reference: median of DMSO wells 0.417, cell-free background 0.041
[12] = arabinose induction (level): High, raw OD600 reference: median of DMSO wells […], cell-free background 0.041
[13] = arabinose induction (level): Low, raw OD600 reference: median of DMSO wells 0.227, cell-free background 0.041
[14] = arabinose 100 nM, raw OD600 reference: median of DMSO wells 0.413, cell-free background 0.052
[15] = arabinose 10000000 nM, raw OD600 reference: median of DMSO wells […], cell-free background 0.052

| Compound | growth [1] | growth (E. coli TESEC Mtb Alr [2]; [5]) | growth (E. coli TESEC Mtb Alr [2]; [6]) | growth (E. coli TESEC Mtb Alr [2]; [7]) | growth (E. coli TESEC Mtb Alr [2]; [8]) | growth (E. coli TESEC Mtb Alr [2]; [9]) | growth (E. coli TESEC Mtb Asd; [10]) | growth (E. coli TESEC Mtb Asd; [11]) | growth (E. coli TESEC Mtb DapB; [12]) | growth (E. coli TESEC Mtb DapB; [13]) | growth [3] | growth (E. coli TESEC Mtb Alr [4]; [14]) | growth (E. coli TESEC Mtb Alr [4]; [15]) |
| --- | --- | --- | --- | --- | --- | --- | --- | --- | --- | --- | --- | --- | --- |
| Cc1ccnc2c1NC(=O)c1cccnc1N2C1CC1 [Nevirapine] | 0.233 ± 0.0085 | 0.29 ± 0.0079 | 0.254 ± 0.0046 | 0.212 ± 0.0063 | 0.203 ± 0.0086 | 0.14 ± 0.0044 | 0.399 ± 0.051 | 0.391 ± 0.053 | 0.209 ± 0.012 | 0.243 ± 0.0097 | 0.507 ± 0.057 | 0.402 ± 0.014 | 0.343 ± 0.011 |
| Cc1cnc(C(=O)NCCc2ccc(S(=O)(=O)NC(=O)NC3CCCCC3)cc2)cn1 [Glipizide] | 0.252 ± 0.0045 | 0.289 ± 0.0034 | 0.263 ± 0.0066 | 0.193 ± 0.019 | 0.183 ± 0.0084 | 0.141 ± 0.0039 | 0.341 ± 0.084 | 0.406 ± 0.029 | 0.199 ± 0.032 | 0.256 ± 0.042 | 0.506 ± 0.049 | 0.419 ± 0.0083 | 0.222 ± 0.025 |
| CCN(CC)CCNC(=O)COc1ccc(OC)cc1 [Mefexamide hydrochloride] | 0.24 ± 0.0042 | 0.285 ± 0.019 | 0.2683 ± 0.0018 | 0.196 ± 0.01 | 0.182 ± 0.0058 | 0.143 ± 0.0038 | 0.304 ± 0.1 | 0.411 ± 0.013 | 0.225 ± 0.041 | 0.227 ± 0.026 | 0.501 ± 0.067 | 0.421 ± 0.0097 | 0.343 ± 0.0047 |
| CC(C(O)c1ccc(O)cc1)N1CCC(Cc2ccccc2)CC1 (stereo unspecified) [Ifenprodil tartrate] | 0.195 ± 0.018 | 0.251 ± 0.019 | 0.276 ± 0.0052 | 0.194 ± 0.0092 | 0.143 ± 0.0037 | 0.172 ± 0.0094 | 0.313 ± 0.065 | 0.427 ± 0.028 | 0.1878 ± 0.00062 | 0.227 ± 0.036 | 0.453 ± 0.037 | 0.409 ± 0.011 | 0.312 ± 0.0043 |
| CC1CCc2cc(F)cc3c(=O)c(C(=O)O)cn1c23 (stereo unspecified) [Flumequine] | 0.0491 ± 0.00083 | 0.04537 ± 0.00031 | 0.0396 ± 0.00065 | 0.0452 ± 0.0012 | 0.0416 ± 0.0004 | 0.04987 ± 0.00029 | 0.059 ± 0.0029 | 0.0732 ± 0.0099 | 0.0826 ± 0.0024 | 0.0692 ± 0.0075 | 0.0527 ± 0.00046 | 0.0543 ± 0.0034 | 0.05097 ± 0.00047 |
| COc1ccc2c3c1O[C@H]1C[C@@H](O)C=C[C@@]31CCN(C)C2 [Galanthamine hydrobromide] | 0.249 ± 0.0042 | 0.291 ± 0.0095 | 0.245 ± 0.0045 | 0.218 ± 0.014 | 0.161 ± 0.0075 | 0.1382 ± 0.00072 | 0.229 ± 0.0098 | 0.376 ± 0.094 | 0.186 ± 0.012 | 0.195 ± 0.016 | 0.459 ± 0.04 | 0.409 ± 0.01 | 0.34 ± 0.022 |
| Nc1nc(=O)[nH]cc1F [Flucytosine] | 0.245 ± 0.0069 | 0.309 ± 0.022 | 0.243 ± 0.0058 | 0.187 ± 0.011 | 0.175 ± 0.008 | 0.14 ± 0.0027 | 0.456 ± 0.025 | 0.492 ± 0.026 | 0.21 ± 0.018 | 0.222 ± 0.016 | 0.57 ± 0.021 | 0.411 ± 0.015 | 0.333 ± 0.02 |
| CCn1cc(C(=O)O)c(=O)c2cnc(N3CCCC3)nc21 [Piromidic acid] | 0.228 ± 0.0041 | 0.314 ± 0.026 | 0.267 ± 0.0056 | 0.161 ± 0.019 | 0.182 ± 0.0092 | 0.145 ± 0.0049 | 0.288 ± 0.037 | 0.432 ± 0.015 | 0.208 ± 0.016 | 0.239 ± 0.025 | 0.144 ± 0.003 | 0.12 ± 0.021 | 0.105 ± 0.015 |
| C=CC1=C(C(=O)O)N2C(=O)[C@@H](NC(=O)/C(=N\O)c3csc(N)n3)[C@H]2SC1 [Cefdinir] | 0.0391 ± 0.00064 | 0.0401 ± 0.0026 | 0.0401 ± 0.00087 | 0.038 ± 0.0008 | 0.0415 ± 0.0031 | 0.0408 ± 0.0009 | 0.0771 ± 0.0071 | 0.0475 ± 0.00091 | 0.0548 ± 0.003 | 0.0595 ± 0.015 | 0.0483 ± 0.0014 | 0.0463 ± 0.00075 | 0.0569 ± 0.0017 |
| C=CCN1CCCC1CNC(=O)c1cc2nn[nH]c2cc1OC (stereo unspecified) [Alizapride HCl] | 0.234 ± 0.0057 | 0.277 ± 0.0082 | 0.271 ± 0.01 | 0.218 ± 0.025 | 0.191 ± 0.0082 | 0.143 ± 0.0052 | 0.299 ± 0.032 | 0.373 ± 0.05 | 0.217 ± 0.022 | 0.201 ± 0.017 | 0.536 ± 0.045 | 0.406 ± 0.011 | 0.336 ± 0.011 |
| Cc1c(Cl)cccc1Nc1ncccc1C(=O)O [Clonixin Lysinate] | 0.181 ± 0.0096 | 0.207 ± 0.0063 | 0.155 ± 0.0017 | 0.173 ± 0.0047 | 0.0952 ± 0.0017 | 0.15 ± 0.0047 | 0.19 ± 0.011 | 0.17 ± 0.0079 | 0.175 ± 0.019 | 0.207 ± 0.035 | 0.334 ± 0.0083 | 0.283 ± 0.023 | 0.173 ± 0.026 |
| CC[C@H]1OC(=O)[C@H](C)[C@@H](O[C@H]2C[C@@](C)(OC)[C@@H](O)[C@H](C)O2)[C@H](C)[C@@H](O[C@@H]2O[C@H](C)C[C@H](N(C)C)[C@H]2O)[C@](C)(OC)C[C@@H](C)C(=O)[C@H](C)[C@@H](O)[C@]1(C)O [Clarithromycin] | 0.0414 ± 0.00036 | 0.0421 ± 0.00026 | 0.04 ± 0.00071 | 0.0426 ± 0.00059 | 0.041 ± 0.0018 | 0.0437 ± 0.0036 | 0.0608 ± 0.013 | 0.0537 ± 0.0096 | 0.061 ± 0.0028 | 0.0632 ± 0.0078 | 0.055 ± 0.00044 | 0.0576 ± 0.0015 | 0.0524 ± 0.00061 |
| O=C1O[C@H]([C@@H](O)CO)C(O)=C1O [Ascorbic acid] | 0.255 ± 0.0052 | 0.303 ± 0.0086 | 0.249 ± 0.007 | 0.22 ± 0.043 | 0.186 ± 0.0041 | 0.157 ± 0.0037 | 0.374 ± 0.076 | 0.445 ± 0.06 | 0.187 ± 0.0051 | 0.209 ± 0.0043 | 0.483 ± 0.056 | 0.387 ± 0.024 | 0.35 ± 0.028 |
| O=C(Nc1ccccc1)OCC(CN1CCCCC1)OC(=O)Nc1ccccc1 (stereo unspecified) [Diperodon hydrochloride] | 0.193 ± 0.0045 | 0.249 ± 0.0066 | 0.259 ± 0.0044 | 0.231 ± 0.037 | 0.0876 ± 0.0038 | 0.154 ± 0.0081 | 0.235 ± 0.019 | 0.345 ± 0.065 | 0.2 ± 0.0073 | 0.223 ± 0.038 | 0.405 ± 0.02 | 0.426 ± 0.0081 | 0.243 ± 0.028 |
| COc1ccnc(C[S+]([O-])c2nc3cc(OC(F)F)ccc3[nH]2)c1OC (stereo unspecified) [Pantoprazole sodium] | 0.168 ± 0.0022 | 0.218 ± 0.0049 | 0.28 ± 0.0076 | 0.18 ± 0.011 | 0.119 ± 0.0037 | 0.137 ± 0.0065 | 0.308 ± 0.1 | 0.296 ± 0.057 | 0.189 ± 0.0071 | 0.194 ± 0.018 | 0.451 ± 0.013 | 0.399 ± 0.011 | 0.291 ± 0.022 |
| OCC(O)CN1CCN(c2ccccc2)CC1 (racemic) [Dropropizine (R,S)] | 0.241 ± 0.0033 | 0.283 ± 0.018 | 0.255 ± 0.0087 | 0.228 ± 0.014 | 0.174 ± 0.0046 | 0.144 ± 0.0086 | 0.364 ± 0.032 | 0.424 ± 0.03 | 0.2 ± 0.025 | 0.248 ± 0.026 | 0.431 ± 0.04 | 0.404 ± 0.014 | 0.361 ± 0.022 |
| O=C(Oc1cccc2cccnc12)c1ccccc1 [Benzoxiquine] | 0.222 ± 0.0051 | 0.264 ± 0.016 | 0.28 ± 0.0036 | 0.172 ± 0.014 | 0.198 ± 0.011 | 0.14 ± 0.01 | 0.316 ± 0.12 | 0.289 ± 0.017 | 0.182 ± 0.018 | 0.201 ± 0.015 | 0.505 ± 0.036 | 0.368 ± 0.016 | 0.281 ± 0.01 |
